Many of the other results were omitted from the sample, so hits are more common in it than they were.
GluA2 TARP mod: GluA2-stargazin AMPA receptor complex modulation; calls only at 30 µM; 40,000 compounds, 3.5% hits; HEK293 GluA2+stargazin, membrane potential dye (FDSS), glutamate EC50; hits were called plate by plate, in both directions; O88602+P19491;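 active = any of four per-well response measures lying three or more SD from its plate-wide compound average, in either direction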
GIRK2 activator: GIRK2 channel activators by thallium flux | P48051 | HEK293 GIRK2/NPY4 cells, thallium flux fluorescence | activation (% efficacy), % for hits at 37.5 µM | 34,000 tested, under 10 active | AID 1259324;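 active = primary screen hit, no activity in plain HEK293 cells, and in GIRK2-only cells above 5% efficacy rising with concentration; inactive = the rest, including fluorescent compounds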;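 note: efficacy is normalized control-subtracted fluorescence 15 s after thallium addition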
Target sequence (P48051 whole entry, looked up): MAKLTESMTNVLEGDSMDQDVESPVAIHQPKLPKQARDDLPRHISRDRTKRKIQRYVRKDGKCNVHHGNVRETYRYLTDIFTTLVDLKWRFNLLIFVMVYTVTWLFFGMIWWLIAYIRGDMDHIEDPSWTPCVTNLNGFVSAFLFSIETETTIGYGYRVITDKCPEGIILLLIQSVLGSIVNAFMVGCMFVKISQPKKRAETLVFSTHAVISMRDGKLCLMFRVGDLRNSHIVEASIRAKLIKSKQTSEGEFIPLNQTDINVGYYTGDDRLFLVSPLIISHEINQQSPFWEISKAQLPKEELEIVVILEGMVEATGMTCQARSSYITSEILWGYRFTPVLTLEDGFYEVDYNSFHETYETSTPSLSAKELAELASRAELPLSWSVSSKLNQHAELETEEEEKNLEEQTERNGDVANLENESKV
Starred values were filed as active, the others as inactive; i = inactive; . = no result shown; + = active, no number.

SMILES	GluA2 TARP mod	GIRK2 activator
COc1ccc(C2(CNC(=O)C3CCN(S(C)(=O)=O)CC3)CCCC2)cc1	+	i
COc1cc(C(=O)Nc2c(C(C)C)cccc2C(C)C)cc(OC)c1OC	+	i
CC(=O)N1CCN(c2ccnc3c2c(=O)n(Cc2cccc(F)c2)c(=O)n3C)CC1	i	.
O=C(Nc1ccc(CC(=O)N2CCC(O)CC2)cc1)Nc1c(F)cccc1F	.	i
N#C/C(=C\c1ccnc2ccccc12)c1nc(-c2ccc(F)cc2)cs1	i	i
CNC(=O)Cn1nnn(-c2ccc(NC(=O)/C=C/c3ccccc3)cc2)c1=O	i	i
CC(C)(C)OC(=O)N1CCC(Cn2c(C(F)(F)F)nc3ccccc32)CC1	+	i
O=C(/C=C/c1ccccc1Cl)Nc1ccc2ncsc2c1	i	i
CCS(=O)(=O)c1cccc(C(=O)N(CCN2CCOCC2)c2nc3ccccc3s2)c1	i	i
Cc1ccc(C(CNC(=O)c2ccccc2C)N2CCOCC2)cc1 (configuration not stated)	+	i
CS(=O)(=O)N1CCCC1C(=O)N(Cc1cccnc1)c1nc2ccc(F)cc2s1 (configuration not stated)	i	i
CCc1c2c(nc3sc(C(=O)N4CCOCC4)c(N)c13)CC(C)(C)CC2=O	i	i
Cc1ccc(C)c(-c2csc(NC(=O)c3cccc(S(=O)(=O)C(C)C)c3)n2)c1	i	i
Cc1ccc(S(=O)(=O)N2CCCc3cc(NC(=O)Oc4ccccc4)ccc32)cc1	+	.
CCOc1cc(C)c(S(=O)(=O)N2CCCCCC2)cc1C(C)C	i	.
CC(=O)N1CCc2c(sc(NC(=O)c3cc(C)n(C)n3)c2-c2nc3ccccc3s2)C1	+	i
CN1C(=O)c2ccc(NC(=O)c3ccno3)cc2C1=O	+	.
CN1C(=O)N(C)C2(CCN(C(=O)c3ccc(F)cc3Cl)CC2)C1=O	i	i
O=C(Cc1ccc(NS(=O)(=O)C2CCCCC2)cc1)N1CCOCC1	i	i
O=C1S/C(=C\c2ccc([N+](=O)[O-])cc2)C(=O)N1c1ccc(F)cc1	i	i
COc1ccc(N2CCN(C(c3cccs3)C(C)NS(=O)(=O)c3ccc(Cl)cc3)CC2)cc1 (configuration not stated)	+	.
Cc1cccc(Nc2ccc(N3CCN(S(=O)(=O)c4c(C)noc4C)CC3)nn2)n1	+	i
CCCc1nnsc1C(=O)N1CCN(Cc2nc(-c3ccc(F)cc3)cs2)CC1	+	i
COc1ccc(Cc2nnc(SCC(=O)Nc3ccc(NC(C)=O)cc3)n2N)cc1	i	i
Cc1cccc(-c2ccc(/C=C3\C(=O)SC(=S)N3CCCC(=O)O)o2)c1	+	i
SMILES	GluA2 TARP mod	GIRK2 activator
Cc1cc(-c2nnc(NC(=O)c3nc4ccccc4s3)o2)nn1C	+	i
COc1cc2cc(CNc3ccccc3)c(=O)n(CC(=O)Nc3ccc(C)c(Cl)c3)c2cc1OC	i	.
COc1ccc(C(=O)NNC(=O)c2ccc(=O)n(Cc3ccccc3)c2)c(OC)c1	+	i
CCOc1cccc2sc(NC(=O)c3c(C)cnn3C)nc12	.	i
COc1ccccc1-c1c(C)oc2cc(OCC=C(C)C)ccc2c1=O	+	.
Cc1ccc(Nc2cc(C)nc(Nc3ccc(NC(=O)c4ccc5c(c4)OCO5)cc3)n2)cc1	i	.
COc1cccc(/C=C2/SC(=S)N(c3ccc(O)cc3)C2=O)c1OC	i	.
COc1ccc(CCC(=O)N2CCC(c3ccsc3)CC2)cc1	+	i
O=S(=O)(c1ccc(Oc2ccccc2Cl)cc1)N1CCCCC1	i	.
CC(NC(=O)c1ccc(S(=O)(=O)N2CCOCC2)o1)c1ccccc1 (configuration not stated)	i	i
Cc1nn(-c2ccc(N3CCN(C(=O)C4CCCC4)CC3)nn2)c(C)c1C	i	i
CCn1c(C2CC(=O)N(c3ccccc3)C2)nc2ccccc21 (configuration not stated)	i	.
COc1ccc(NC(=O)c2ccc(=O)n(CC(=O)NCc3cccc(OC)c3)n2)cc1	i	i
Cc1cc(N2CCOCC2)nc(N2CCN(C(=O)Cc3cccs3)CC2)n1	+	i
Cc1n[nH]c(C)c1S(=O)(=O)N1CCN(c2ccc3nnc(C4CC4)n3n2)CC1	+	i
O=C(NCc1ccsc1)c1ccc2c(c1)OCO2	i	i
CCOc1ccc2ccccc2c1C(=O)NCC1COC2(CCCCC2)O1 (configuration not stated)	+	i
CCCCN1CC(c2nc3ccccc3n2CCOc2cccc(C)c2)CC1=O (configuration not stated)	+	.
O=C(NCCCn1nc(-c2ccco2)ccc1=O)c1ccc(F)cc1	i	i
CN(C(=O)Cn1cnc2c(-c3ccccc3)csc2c1=O)c1ccc(F)cc1	i	i
O=c1oc(-c2cccnc2)nc2ccc(Br)cc12	i	i
CC1(C)CS(=O)(=O)N(c2ccc(Cl)c(C(=O)Nc3ccccc3F)c2)C1=O	i	i
CCOc1ccccc1-n1ccn(CC(=O)Nc2ccccc2Cl)c(=O)c1=O	i	.
Cc1cnn(C)c1C(=O)Nc1nnc(-c2ccnn2C)o1	i	i
Cc1cc(C)n(CC(=O)Nc2ccccc2F)c(=O)c1-c1nc(-c2ccc(Cl)cc2)no1	i	i
SMILES	GluA2 TARP mod	GIRK2 activator
O=S(=O)(N1CCOCC1)n1nnc2ccccc21	i	i
COc1ccc(NC(=O)NCCNc2cc(-n3cccn3)ncn2)cc1Cl	i	i
CCOC(=O)c1ccccc1NC(=O)CSc1c(CC(C)C)cnc2c1c(=O)n(C)c(=O)n2C	+	.
O=C(Nc1c2c(nn1-c1ccc(F)cc1)CSC2)C(=O)N1CCCC1	+	.
COc1cc([N+](=O)[O-])cc2cc(C(=O)N3CCN(c4cccc(C(F)(F)F)c4)CC3)c(=O)oc12	+	i
COC(=O)Cn1c(-c2ccccc2)cn2c3c(=O)n(C)c(=O)n(C)c3nc12	+	i
COc1ccc(OC)c(NC(=O)Cc2cc(-c3ccc(Cl)cc3)on2)c1	i	i
CC(C)c1nnc(C2CCN(S(=O)(=O)c3ccc4c(c3)CCCC4)CC2)o1	+	i
CSc1ccccc1C(=O)Nc1ccc2c(c1)CN(C(=O)c1cccs1)CC2	i	i
COc1ccc(CC(=O)NCC(c2cccc3ccccc23)N2CCOCC2)cc1 (configuration not stated)	i	i
O=C(Nc1nc(-c2ccc(Oc3ccccc3)cc2)cs1)c1ccno1	i	.
CCCCc1ccc2c(c1)sc(=NC(=O)c1ccn(C)n1)n2CC(=O)OC	i	i
O=C(NCc1cccs1)Nc1ccc(Cl)c(N2CCCS2(=O)=O)c1	i	i
COc1ccc(NC(=O)N2CCC(c3ccsc3)CC2)cc1	i	.
Cc1cc(-c2nnc(NC(=O)c3cc(Cl)sc3Cl)o2)nn1C	i	i
COc1cc(C)c(S(=O)(=O)Nc2cccc(-c3ccc(=O)n(C)n3)c2)cc1C	i	i
COc1ccc(CNC(=O)N(c2ccccc2)c2ccccc2)c(OC)c1	i	i
CCC(=O)Nc1ccc2c(c1)CC(=O)N2C	i	.

Assay outcomes from PubChem.
